# Measured values as given in PubChem BioAssay (NCI).
# This is part of a sample that, as a whole, favours compounds with a hit. Of some 83,000 tested, about 20% had one in any assay.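 Compound tested at a single concentration for 48 hours in 96-well plates; a percent growth value below 10 was scored as active.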 A number with no mark means an inactive call. Active and inactive are the calls of the source.
# Key:
# Assay in all cases: NCI-60 one-dose screen, 48 h (100 = growth as untreated, 0 = no growth, -100 = all killed)
# Details in all cases: 10 µM unless noted
# [1] = tested on: SK-MEL-2 melanoma
# [2] = tested on: EKVX NSCLC
# [3] = tested on: SN12C renal
# [4] = tested on: UO-31 renal
# [5] = tested on: TK-10 renal
# [6] = tested on: ACHN renal
# [7] = tested on: CAKI-1 renal
# [8] = tested on: A498 renal
# [9] = tested on: CCRF-CEM leukemia
# [10] = tested on: MOLT-4 leukemia
# [11] = tested on: SR leukemia
# [12] = tested on: RPMI-8226 leukemia
# [13] = tested on: OVCAR-8 ovarian
# [14] = tested on: OVCAR-5 ovarian
# [15] = tested on: OVCAR-4 ovarian
# [16] = tested on: SK-OV-3 ovarian
# [17] = tested on: IGROV1 ovarian
# [18] = tested on: OVCAR-3 ovarian
# [19] = tested on: HS 578T breast
# [20] = tested on: NCI/ADR-RES ovarian
Structure (SMILES),growth [1],growth [2],growth [3],growth [4],growth [5],growth [6],growth [7],growth [8],growth [9],growth [10],growth [11],growth [12],growth [13],growth [14],growth [15],growth [16],growth [17],growth [18],growth [19],growth [20]
Cc1ccc(-n2cc(/C=N/NC(=O)c3nc(N)n[nH]3)c(-c3ccc(S(C)(=O)=O)cc3)n2)cc1,103%,92.9%,96.6%,92.6%,119%,101%,92.6%,97.6%,84%,97.9%,79.3%,100%,100%,105%,101%,104%,98.4%,95.7%,108%,100%
O=C(CNc1nc(-c2cccc([N+](=O)[O-])c2)cs1)Nc1cccc(Cl)c1,107%,89.2%,99.4%,80.5%,149%,101%,106%,93%,103%,101%,94.9%,98%,101%,105%,102%,107%,102%,116%,110%,105%
Cn1ccnc1C(=O)/C=C/c1ccc(CNC(=O)c2ccc(Cl)cc2)cc1,91.7%,26.4%,17.3%,-11.3% (active),21.3%,2.81% (active),35.9%,21.1%,7.64% (active),0.825% (active),4.17% (active),-13.7% (active),24.6%,11%,37.9%,43.1%,12.2%,17%,28.1%,10.4%
CCCCNNC(=O)c1ccc(-c2cccc(F)c2F)cc1,26.8%,45.3%,56.3%,3.46% (active),13.3%,22.4%,30.9%,-6.27% (active),27.4%,27.7%,25.2%,5.02% (active),20.8%,24.9%,41.5%,47.2%,31.3%,44.6%,41.2%,13.4%
CC(C)(C)c1ccc(C(=O)Nc2sc3c(c2C(N)=O)CCC(O)C3)cc1 (stereo not given),80.3%,62.9%,74.8%,49.1%,82.8%,25.4%,5.67% (active),78%,53.1%,56.4%,25.8%,16.3%,43.4%,66.5%,68.5%,70.1%,44.9%,55.3%,82.9%,49.9%
COc1c(N2CC3CCCNC3C2)c(F)cc2c(=O)c(C(=O)N/N=C/c3ccc(F)cc3)cn(C3CC3)c12 (stereo not given),100%,90%,88.4%,80.7%,101%,104%,87.7%,59.9%,63.8%,63.1%,-24.6% (active),60.2%,91.7%,95.6%,90.5%,110%,97.9%,92.9%,94.4%,89.4%
NC(N)=Nc1ccc(Oc2cccc(Oc3ccc(Cl)c(C(F)(F)F)c3)c2)cn1,-36.3% (active),-7.2% (active),-86.6% (active),49.7%,-27.1% (active),-99.7% (active),9.01% (active),15.1%,-29.8% (active),-48.7% (active),-58.9% (active),-49.5% (active),-50.8% (active),-74.5% (active),-76.8% (active),75.8%,-81.7% (active),-95% (active),79.8%,-6.8% (active)
Cn1ccnc1C(=O)/C=C/c1ccc(CNC(=O)c2ccc(F)cc2)cc1,105%,53.5%,20%,34.9%,75%,43.4%,48%,63.7%,12.8%,9.84% (active),8.69% (active),13%,47.1%,17.4%,42%,77.8%,23.1%,15.1%,40.4%,18.9%
CS(=O)(=O)c1ncc(-c2ccccc2)cn1,97.6%,97.1%,96.4%,85.1%,97.3%,97.3%,107%,86.5%,86.6%,97.2%,70.9%,108%,99.3%,103%,98.6%,108%,99.5%,90.7%,111%,103%
CCCn1cnc2c(c1=N)C(c1ccc(Cl)cc1)c1sc3c(C)cccc3c1O2 (stereo not given),33.5%,42.7%,17.9%,32.2%,93.3%,29.1%,29.8%,-13.1% (active),3.96% (active),15.5%,12.6%,1.37% (active),23.5%,34.2%,89.2%,44.2%,23.7%,2.26% (active),15.4%,7.18% (active)
O=C(CN1CCN(c2cc(=O)n(-c3ccccc3)c3ccccc23)CC1)Nc1nc(-c2ccc(Cl)cc2)cs1,75.6%,42.7%,74.1%,29.5%,62.4%,55.1%,49.6%,40.7%,50.7%,29%,56.8%,36.7%,59.4%,93.1%,19.7%,71.4%,65.5%,67.1%,92.8%,54.9%
NC(N)=Nc1ccc(Oc2cccc(NC(N)=Nc3ccc(Br)c(C(F)(F)F)c3)c2)cc1,83.2%,59.3%,24.5%,89.3%,65.3%,92.9%,72%,48.4%,53.3%,49.3%,4.94% (active),45.5%,65.5%,45.1%,58.9%,57%,-16.6% (active),23.5%,34%,96.8%
Cc1ccc(C2=NN(C)C(=O)C3(CCCC3)C2)cc1,110%,102%,101%,95.5%,97.3%,110%,100%,89.4%,111%,102%,113%,111%,102%,102%,106%,110%,110%,110%,109%,102%
COc1ccc([C@@H]2c3[nH]c4ccccc4c3C[C@H]3C(=O)N(C4CCN(CC5CCCCC5)CC4)CC(=O)N23)c(OC)c1,95.9%,61.6%,81.6%,37.3%,98.2%,81.3%,44.7%,78.9%,60.5%,46.1%,25.9%,53.6%,82.2%,94.1%,70.5%,86.2%,60%,74.9%,68.9%,76.7%
Clc1cccc(/C=N/Nc2nc(N/N=C/c3cccc(Cl)c3Cl)nc(N3CCCCC3)n2)c1Cl,114%,89%,80.7%,93.2%,91.2%,83.7%,84.1%,92.5%,71.3%,84.3%,33.4%,93.4%,72.9%,94%,71.5%,105%,79.6%,8.19% (active),85%,67.4%
